Screening results: PubChem BioAssay, National Center for Advancing Translational Sciences (NCATS)
Only some compounds are listed: those with a hit (about 19% of all), similar ones and a draw of the others.
TDP1 block: inhibitors of human tyrosyl-DNA phosphodiesterase TDP1 | Q9NUW8 | recombinant TDP1, AlphaScreen DNA substrate cleavage | Potency, µM (highest dose often 130 µM), for inactives: at the highest dose activity change, negative = inhibition, actives largely listed as inhibitors | 350,000 compounds, 0.28% hits; further: nearly all actives have a fitted effect of over 40% in size
Target sequence (Q9NUW8 whole entry, looked up): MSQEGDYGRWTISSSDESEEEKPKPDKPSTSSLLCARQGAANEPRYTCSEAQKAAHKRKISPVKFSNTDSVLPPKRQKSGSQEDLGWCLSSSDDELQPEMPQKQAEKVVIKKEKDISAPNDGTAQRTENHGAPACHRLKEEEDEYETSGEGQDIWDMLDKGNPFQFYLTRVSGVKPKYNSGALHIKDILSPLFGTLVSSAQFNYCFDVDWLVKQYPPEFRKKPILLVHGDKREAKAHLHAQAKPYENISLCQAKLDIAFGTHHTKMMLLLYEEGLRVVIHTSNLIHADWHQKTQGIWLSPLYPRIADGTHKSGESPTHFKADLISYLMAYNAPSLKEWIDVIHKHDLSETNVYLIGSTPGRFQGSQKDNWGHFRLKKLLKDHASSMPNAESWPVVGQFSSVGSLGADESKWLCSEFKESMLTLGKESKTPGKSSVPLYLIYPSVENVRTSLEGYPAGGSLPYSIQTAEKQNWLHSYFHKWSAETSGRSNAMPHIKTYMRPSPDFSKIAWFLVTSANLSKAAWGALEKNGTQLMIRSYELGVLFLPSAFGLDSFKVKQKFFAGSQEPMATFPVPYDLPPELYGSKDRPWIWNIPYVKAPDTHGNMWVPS
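Tdp1 1 nM final; 15 min RT w/ cpd; substrate 15 nM, 5 min; beads 10 ug/ml, 10 min; AlphaScreen read. Neg ctrl: no enzyme.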
RORgamma inh: ROR gamma (mouse) transcription inhibition; P51450; Drosophila S2 Gal4-RORgamma UAS-luciferase reporter, 20 h; Potency, µM (top dose mostly 53.6 µM), without a hit: at the top dose activity change, negative = inhibition, actives largely listed as inhibitors; 310,000 compounds, 5.4% hits; AID 2551; further: nearly all actives have a fitted effect of over 60% in size
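Drosophila S2 cells stably expressing Gal4-DBD/mouse RORγ fusion under metallothionein promoter plus UAS-luciferase; compound 1 h, then 700 uM CuSO4 induction for 20 h at ambient temperature; inhibition read as reduced luminescence.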
VP16 counter: inhibits Gal4-VP16 luciferase reporter, ROR gamma counter-screen; 310,000 compounds, 3.5% hits; Drosophila S2 Gal4-VP16 UAS-luciferase, luminescence, 20 h; Potency, µM (titrated, usually from 53.6 µM), for inactives: at the highest dose activity, negative = inhibition, hits mostly inhibitors; AID 2546;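 further: Gal4-VP16 expression switched on by copper sulfate through the metallothionein promoter; nearly all actives have a fitted effect of over 50% in size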
DT40 TDP1 no CPT: qHTS for Inhibitors of human tyrosyl-DNA phosphodiesterase 1 (TDP1): qHTS in cells in absence of CPT. Potency, µM (highest dose often 46.2 µM), for inactives: at the highest dose activity change, negative = growth inhibition, usual class: inhibitors. AID 686978, 2013. DT40 Tdp1-/- hTDP1 cells, no CPT, ATP luminescence, 48 h. 420,000 compounds, 15% hits; further: nearly all actives have a fitted effect of over 55% in size
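Compound effects on proliferation are scored in DT40 Tdp1-/-;hTDP1 cells in the absence of CPT. ATP levels (CellTiter-Glo luminescence) are recorded after a ≥48 hr, 37 °C incubation.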
TDP1 cell CPT: growth inhibition of DT40 Tdp1-/-;hTDP1 cells with camptothecin (screen for TDP1 inhibitors); chicken DT40 Tdp1-/-;hTDP1 cells + 20 nM CPT, ATP luminescence, 48 h; Potency, µM (top dose mostly 46.2 µM), without a hit: top-dose activity change, negative = growth inhibition, most hits filed as inhibitors; 420,000 compounds, 12% hits; AID 686979; further: nearly all actives have a fitted effect of over 55% in size
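Cell growth measured by CellTiter-Glo luminescence after a minimum 48 h, 37 C compound exposure with 20 nM CPT in Tdp1-knockout DT40 cells stably expressing hTDP1, seeded 400/well; qHTS titration format.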
Active calls of the source: *; [ ] = another dose, or the depositor's remark. The call rests on the fitted dose curve; in most records, active means well fitted curve in the direction sought with a large enough effect; inconclusive means small, poorly fitted or top-dose-only effect, or another doubt; inactive means no such curve, though single readings can be large; an effect the other way counts as inactive or inconclusive. On the % scale 0 is the no-effect control and ±100 the full control effect; potency means the concentration at half of the fitted maximal effect.

For Fc1ccc(C2CC(c3ccccc3)Nc3ncnn32)cc1 (stereo not drawn) the results were TDP1 block 4%, RORgamma inh 5%, VP16 counter -10%, DT40 TDP1 no CPT -25% and TDP1 cell CPT inconclusive.
`Cc1cccc(NC(=O)CCNS(=O)(=O)c2cccc3nonc23)c1C` gave TDP1 block 2%, RORgamma inh 1%, VP16 counter 2%, DT40 TDP1 no CPT 1% and TDP1 cell CPT 5%.
Screening Cc1cccc(CS(=O)(=O)c2ncc(Cl)c(C(=O)Nc3nnc(C(C)C)s3)n2)c1 returned TDP1 block 5%, RORgamma inh 0.022µM*, VP16 counter inconclusive, DT40 TDP1 no CPT 13µM* and TDP1 cell CPT 4.6µM*.
For CCn1ncc(C2=NOC(C(=O)NCc3ccccc3)C2)c1C (stereo not drawn) the results were TDP1 block 4%, RORgamma inh 39%, VP16 counter -8%, DT40 TDP1 no CPT 1.6µM* and TDP1 cell CPT 1.2µM*.
Screening COC(=O)[C@@]12C[C@@H](CC(=O)N3CCN(C(=O)C4CC4)CC3)C(=O)N(Cc3cccc4ccccc34)C1=CCC(C)(C)C2 returned DT40 TDP1 no CPT 21µM* and TDP1 cell CPT inconclusive.
`C=C(C)Cn1c(SCCCO)nc2c1c(=O)[nH]c(=O)n2C` gave TDP1 block 0%, RORgamma inh 1%, VP16 counter -4%, DT40 TDP1 no CPT -10% and TDP1 cell CPT 2%.
`C[C@H](NC(=O)c1[nH]cnc1C(=O)Nc1ccc(Cl)cc1)C(=O)OC(C)(C)C` gave TDP1 block -1%, RORgamma inh 1µM*, VP16 counter 1.4µM*, DT40 TDP1 no CPT inconclusive and TDP1 cell CPT inconclusive.
Screening C/C=C/c1ccc(Oc2nnnn2-c2ccc(C(N)=O)cc2)c(OC)c1 returned TDP1 block 4%, RORgamma inh 5%, VP16 counter -5%, DT40 TDP1 no CPT 21µM* and TDP1 cell CPT 15µM*.
Cc1c(Cl)ccc(S(=O)(=O)Nc2cccnc2)c1Cl was read as RORgamma inh -10%, VP16 counter -3%, DT40 TDP1 no CPT 20% and TDP1 cell CPT -11%.
For CCOc1ccc(NC(=O)CN(C)C(=O)c2cc(C)nc3ccccc23)cc1OCC the results were TDP1 block 0%, DT40 TDP1 no CPT inconclusive and TDP1 cell CPT -20%.
Screening CCOc1ccccc1C(=O)OCC(=O)NCC1CCCCC1 returned DT40 TDP1 no CPT -5% and TDP1 cell CPT 5%.
`Nc1ccccc1SC(CC(=O)c1ccccc1)c1ccccc1` (stereo not drawn) gave DT40 TDP1 no CPT 13µM* and TDP1 cell CPT inconclusive.
For Cc1nc2nc(SCC(=O)NCCc3ccc(Cl)cc3)nn2c(C)c1Cc1ccccc1Cl the results were TDP1 block 5%, DT40 TDP1 no CPT inconclusive and TDP1 cell CPT inconclusive.
Screening CSc1cccc(NC(=O)C2CCN(S(=O)(=O)c3ccc4[nH]c5c(c4c3)CCCCC5)CC2)c1 returned TDP1 block 11%, DT40 TDP1 no CPT 21µM* and TDP1 cell CPT inconclusive.
Screening COc1ccc(-c2nc3sc(CCNC(=O)Cc4ccc(F)cc4)c(C)n3n2)cc1 returned TDP1 block 5%, DT40 TDP1 no CPT 16µM* and TDP1 cell CPT 16µM*.
For CC(C)[C@H]1CN=C2N(C[C@H](C)NC(=O)CCC3CCCCC3)[C@H](Cc3ccc(O)cc3)CN21 the results were RORgamma inh -6%, VP16 counter 9%, DT40 TDP1 no CPT 6.5µM* and TDP1 cell CPT 6.5µM*.
